Fewer than 10 of roughly 83,000 compounds were called active. No rule for the calls is given here. These entries were drawn from the full list. Measured potencies and affinities stand elsewhere.

The target in the assay is Heat shock cognate 71 kDa protein (Homo sapiens) (UniProt P11142). Briefly: small molecules displacing fluorescent ligand from Hsc70 – biochemical, fluorescence polarization, primary screen (AID 568). Particulars: mP, at 20 µM, active compounds read high.
Sequence of Heat shock cognate 71 kDa protein (Homo sapiens) (P11142 whole entry, looked up): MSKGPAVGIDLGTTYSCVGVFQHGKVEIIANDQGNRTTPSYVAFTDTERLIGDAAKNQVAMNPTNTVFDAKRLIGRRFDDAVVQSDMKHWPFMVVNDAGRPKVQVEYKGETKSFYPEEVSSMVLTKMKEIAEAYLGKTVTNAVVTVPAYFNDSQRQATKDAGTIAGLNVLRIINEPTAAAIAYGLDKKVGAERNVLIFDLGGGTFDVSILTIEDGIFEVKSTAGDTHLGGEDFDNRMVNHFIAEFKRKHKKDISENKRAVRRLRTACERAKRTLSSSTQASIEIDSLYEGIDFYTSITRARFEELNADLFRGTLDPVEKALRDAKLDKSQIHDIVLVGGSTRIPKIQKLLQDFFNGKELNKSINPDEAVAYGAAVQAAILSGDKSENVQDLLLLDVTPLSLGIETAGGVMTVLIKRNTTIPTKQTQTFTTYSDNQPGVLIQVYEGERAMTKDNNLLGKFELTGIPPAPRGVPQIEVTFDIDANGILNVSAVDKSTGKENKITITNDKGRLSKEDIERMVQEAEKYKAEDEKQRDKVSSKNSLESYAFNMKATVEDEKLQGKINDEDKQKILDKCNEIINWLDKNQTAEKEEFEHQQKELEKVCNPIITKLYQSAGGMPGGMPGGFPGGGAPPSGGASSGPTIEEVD
Sequence of Heat shock cognate 71 kDa protein (Homo sapiens) (P11142 whole entry, looked up): as above
For the molecule `CN1C(=S)SC(/[N+]([O-])=C\c2ccco2)C1(C)C` (configuration not stated), the displacement was -8.3% (inactive).

For `CCOC(=O)c1sc(NC(=O)C2CCCO2)c(C(=O)OC)c1C` (configuration not stated), the displacement was 2.1% (inactive).

Regarding `Cc1ccc(-c2cc3nc(C)cc(NCc4ccco4)n3n2)cc1`, the displacement is -12.6% (inactive).

For the molecule `CCOC(=O)N1CCC(N2C(=O)c3ccccc3C2Nc2ccc(Cl)cn2)CC1` (configuration not stated), the displacement is 0% (inactive).

Take `CCC(=O)N1CCc2cc(Br)cc(S(=O)(=O)NCC3CCCO3)c21` (configuration not stated): the displacement was 5.2% (inactive).

As for `COc1ccc(-c2nnc3sc(CCN4C(=O)c5ccccc5C4=O)nn23)cc1`, the displacement is -0.6% (inactive).

On to `O=C(N1CCN(c2ccccc2)CC1)C(F)(F)C(F)(F)F`, for which the displacement is 8.8% (inactive).

For `CCOC(=O)CCSCC(=O)Nc1cc(C)on1`, the displacement is 4.3% (inactive).

Consider `Cc1ccc(NCc2nnc(SCC(=O)OC3CCCCC3)o2)c(C)c1`, for which the displacement is -6.7% (inactive).

As for `CCN1CCN(C(=O)c2sc3nc(C)nc(N4CCC(C)CC4)c3c2C)CC1`, the displacement is -3.6% (inactive).

In the case of `CN(c1ccccc1)C(c1ccc(F)cc1)c1nnnn1C1CCCC1` (configuration not stated), the displacement was -4.6% (inactive).

With `CCOC(=O)c1ccc(COC(=O)CNC(=O)CNC(=O)c2ccc(OC)cc2)o1`, the displacement was -3.7% (inactive).

On to `CC(C)C(c1nnnn1Cc1ccc(F)cc1)N1CCSCC1` (configuration not stated), for which the displacement is -2.2% (inactive).

Take `COc1ccc(CCN2CNc3c(c(=O)n(C)c(=O)n3C)C2)cc1`: the displacement is 0.1% (inactive).

For `O=C(CSc1nnc(-c2ccncc2)n1CC1CCCO1)NCc1ccccc1` (configuration not stated), the displacement is -0.2% (inactive).

On to `O=C(Nc1ccc(N2CCOCC2)cc1)c1cccc(S(=O)(=O)N2CCC(Cc3ccccc3)CC2)c1`, for which the displacement was -1.4% (inactive).

Consider `Cc1ccc(OCC(=O)Nc2cc(-c3nn4c(C)nnc4s3)ccc2C)cc1`, for which the displacement is 4.5% (inactive).

As to `Clc1ccc(/C=N/c2c(-c3ccco3)nc3ccccn23)cc1`, the displacement was 3.7% (inactive).

Consider `CC(NC(=O)c1ccc(CS(=O)(=O)c2cccc(C(F)(F)F)c2)o1)c1ccc2c(c1)OCCO2` (configuration not stated), for which the displacement was -1.8% (inactive).

With `COc1ccc(C(=O)Oc2cccnc2)cc1`, the displacement is -4.3% (inactive).

With `Cc1ccc(C)c2c1[nH]c1ccccc12`, the displacement was 1.5% (inactive).

As for `CC(C)Cc1cc(C(=O)N2N=C(C(F)F)CC2(O)C(F)F)c2ccccc2n1` (configuration not stated), the displacement was 1.5% (inactive).

Take `COc1cc2cc(C(c3nnnn3C3CCCC3)N3CCCCCC3)c(=O)[nH]c2cc1OC` (configuration not stated): the displacement is -5% (inactive).

On to `COCCN1C(=O)c2ccccc2C(C(=O)NCCN(C)C)C1c1ccc(F)cc1` (configuration not stated), for which the displacement was -4.9% (inactive).

For `CCCCn1c(=O)n(CC(=O)Nc2ccc(C)c(Cl)c2)c(=O)c2c1ncn2Cc1ccco1`, the displacement is -21.2% (inactive).

For `CCOc1ccc(CC(C(=O)NN)C(=O)NN)cc1CN(C)C`, the displacement was 2.3% (inactive).

`COc1ccc(Br)cc1CNC(=O)C1CCCN(S(C)(=O)=O)C1` (configuration not stated): the displacement was -2% (inactive).

With `OC(COc1ccc2c(c1)OCO2)CN1CCc2ccccc2C1` (configuration not stated), the displacement was 1.3% (inactive).

On to `COCCNC(=O)C(c1ccc(C)o1)N(Cc1ccco1)C(=O)c1snc(C(N)=O)c1N` (configuration not stated), for which the displacement is 5.3% (inactive).

For the molecule `CC1=CN2C(=NC(=O)CC2(C)C(=O)N(CC(=O)NC2CCCC2)c2ccccc2C)C=C1` (configuration not stated), the displacement is -1.4% (inactive).

Take `CC(=O)OCCn1c(Br)nc2c1c(=O)[nH]c(=O)n2C`: the displacement is 4.4% (inactive).

Consider `Cc1nc2c(C(=O)N3CCCCC3)cnn2c(C)c1Cc1ccccc1F`, for which the displacement is 2.6% (inactive).

For `COC(=O)[C@H](Cc1ccccc1)NC(=O)N1CCC(C)CC1`, the displacement was -1.3% (inactive).

Take `CN1CCN(S(=O)(=O)c2ccc(N3CCN(S(=O)(=O)/C=C/c4ccccc4)CC3)nc2)CC1`: the displacement is -5.3% (inactive).

Turning to `Cn1cnnc1SCCC(=O)Nc1ccc(Cl)cc1`, the displacement was 4.9% (inactive).

`CC1CCCCC1NC(=O)Cn1ncc2ccccc21` (configuration not stated): the displacement was -0.3% (inactive).

On to `CCC(Sc1nc2n[nH]c(C)c2c(=N)n1-c1cccc(Cl)c1C)C(=O)N(CC)CC` (configuration not stated), for which the displacement is -7.7% (inactive).

On to `Cc1ccc(-c2noc(C3CCCN(C(=O)c4ccccc4)C3)n2)o1` (configuration not stated), for which the displacement was 1.4% (inactive).

In the case of `CCc1ccc2nc(NC3=NCN(CCOC)CN3)nc(C)c2c1`, the displacement is 0.7% (inactive).

With `Cc1ccc(N2CN=C(c3ccccc3)NC2=S)cc1`, the displacement is -3.8% (inactive).

For the molecule `CCOC(=O)c1ccc(NC(=O)CSc2nc(C)cc(=O)[nH]2)cc1`, the displacement was -2.1% (inactive).

Consider `O=C(NC1CCCCCCC1)c1ccco1`, for which the displacement is -2.6% (inactive).

Consider `Cc1c(/C=C/C(=O)c2cccs2)cnn1C`, for which the displacement was 0.7% (inactive).

On to `CCOc1cccc(C(=O)Nc2ccc(N(CC)CC)cc2)c1`, for which the displacement was -1.7% (inactive).

Consider `O=C1c2ccsc2SCCN1Cc1ccc(Cl)cc1`, for which the displacement was 3.5% (inactive).

`Nc1ccccc1SCc1cn2cccnc2n1`: the displacement was -0.9% (inactive).

Regarding `CC(C)[C@H](NC(=O)OC(C)(C)C)c1nnc(SCc2cccc(F)c2)o1`, the displacement is 6.2% (inactive).

For the molecule `CC(C)(C)c1ccc(-c2nnc(SCCN3C(=O)c4ccccc4C3=O)o2)cc1`, the displacement is -4.1% (inactive).

With `CCCn1nnc(NC(=O)c2ccccc2Br)n1`, the displacement is -4.1% (inactive).

As for `Cc1ccc2nc(NC(=O)c3cccs3)sc2c1`, the displacement was 1.4% (inactive).

Take `Cc1ccccc1-n1c(=O)cc(N2CCN(C(=O)c3ccco3)CC2)[nH]c1=O`: the displacement was -0.4% (inactive).

As for `COc1ccc2[nH]cc(C(=O)CN3CCN(C(=O)c4ccco4)CC3)c2c1`, the displacement was -1.6% (inactive).

Take `COc1ccc(C2C(C(=O)NC(C)C)c3ccccc3C(=O)N2C)cc1OC` (configuration not stated): the displacement is -8.3% (inactive).

For `COc1ccc(C(=O)CN2C(=O)c3ccccc3C2=O)c(OC)c1C`, the displacement was -1.2% (inactive).

In the case of `O=C(CC12CC3CC(CC(C3)C1)C2)NCO`, the displacement is -2.2% (inactive).

On to `CCCCOCC(O)Cn1c(C)nc2ccccc21` (configuration not stated), for which the displacement was -2.3% (inactive).

With `CN=C1SC(CC(=O)Nc2cccc(Cl)c2Cl)C(=O)N1C` (configuration not stated), the displacement is 0% (inactive).

With `COc1nc(OC)nc(N2CCCCCC2)n1`, the displacement was 7.4% (inactive).

As to `c1cncc(-c2nc3cc(Cc4ccc5oc(-c6cccnc6)nc5c4)ccc3o2)c1`, the displacement is -0.1% (inactive).

On to `COCCCn1c(SCC(=O)Nc2ccc3c(c2)OCCO3)nnc1-c1ccoc1C`, for which the displacement is -9.3% (inactive).

For `Cn1cccc1Cc1nnc(SCC(=O)NCc2ccccc2)n1-c1ccc(F)cc1`, the displacement is 1.3% (inactive).

For the molecule `CC(C)CC(=O)Nc1ccc(-c2cn3ccsc3n2)cc1`, the displacement is 3% (inactive).

Turning to `CCOC(=O)c1sc(=S)n(-c2ccccc2OC)c1N`, the displacement is 4.2% (inactive).

For the molecule `COc1ccc(N(CC(=O)Nc2cc(OC)ccc2OC)S(=O)(=O)c2c(C)nn(C)c2C)cc1`, the displacement was -0.1% (inactive).

As to `Oc1c(Cl)cc(Cl)c2c1NCCC2`, the displacement is 1% (inactive).

Consider `Oc1c(Cl)cc(Cl)cc1Sc1cc(Cl)cc(Cl)c1O`, for which the displacement is 11.6% (inactive).

For `NC(=O)CSc1nnc(Cc2ccc3c(c2)OCO3)n1C1CCCCC1`, the displacement is -4.2% (inactive).

Regarding `COc1cccc(Nc2c(F)c(F)c(F)c(F)c2C(=O)O)c1`, the displacement is 3.7% (inactive).

For the molecule `CC1(C)CC(=O)C2=C(C1)OC(N)=C(C#N)C21C(=O)N(Cc2ccccc2Cl)c2ccccc21` (configuration not stated), the displacement is -38.5% (inactive).

Consider `O=C(CSc1nc(-c2ccco2)cc(C(F)(F)F)n1)NC1CCCCCCC1`, for which the displacement was -4.2% (inactive).

Regarding `Cc1ccc2c(c1)N(Cc1ccc3c(c1)OCO3)C(=O)C(C)O2` (configuration not stated), the displacement is -2.1% (inactive).

As to `O=C(Cn1cnc2c(nnn2Cc2ccccc2)c1=O)N1CCCc2ccccc21`, the displacement is 2% (inactive).

Regarding `CC(=O)NCCc1ccc(S(=O)(=O)NC2OC(=O)c3ccccc32)cc1` (configuration not stated), the displacement was -3.3% (inactive).

Regarding `CC1(C)Cc2c(c(N3CCOCC3)nc3sc4c(=O)[nH]cnc4c23)CS1`, the displacement is -5% (inactive).

For `C=CCN1C(=O)C2C(C(=O)NCc3ccccc3)C3C=CC2(O3)C1C(=O)NC(C)(C)C` (configuration not stated), the displacement is -3.6% (inactive).

As to `O=C1CCCCCN1CSc1nc2ccccc2s1`, the displacement is 5.1% (inactive).

As to `CCOC(=O)N1CCN(C(=O)CN(c2ccc3c(c2)OCO3)S(C)(=O)=O)CC1`, the displacement is 0.1% (inactive).

Turning to `Oc1ccccc1-c1cc(-c2ccco2)[nH]n1`, the displacement is 1.3% (inactive).

Take `CC(=O)Nc1ccc(S(=O)(=O)N(C)CC(=O)Nc2ccccc2N2CCOCC2)cc1`: the displacement is -0.5% (inactive).

In the case of `COc1ccc(-c2nc(CS(=O)CC(=O)NCc3cccnc3)c(C)o2)cc1` (configuration not stated), the displacement was 1.8% (inactive).

Regarding `Cc1ccc(C)c(N(CC(=O)NC2CCCC2)C(=O)CCCC(=O)Nc2ccccn2)c1`, the displacement is 4.6% (inactive).

For `CN1CCc2c(sc3c2C(=O)NC(/C=C/c2ccco2)N3)C1` (configuration not stated), the displacement was 5.2% (inactive).

For the molecule `CCOc1c(Cl)cc(C(=O)NCCN2CCCCC2)cc1Cl`, the displacement was -10.7% (inactive).

Turning to `Cc1ccccc1NC(=O)Cn1cccc1`, the displacement is -0.7% (inactive).

As for `Cc1ccc(-c2nn3c(-c4ccco4)nnc3c3ccccc23)cc1S(=O)(=O)NCC1CCCO1` (configuration not stated), the displacement was 1% (inactive).

On to `CC1CC(C)CN(CCCNC(=O)C2CCN(S(=O)(=O)N3CCCCC3)CC2)C1` (configuration not stated), for which the displacement is -3.8% (inactive).

In the case of `O=C(Nc1ccc(-c2nc3ccccc3[nH]2)cc1)c1ccco1`, the displacement was -7.1% (inactive).

Turning to `CC(C)N(C#N)c1nc(N2CCOCC2)nc(N2CCOCC2)n1`, the displacement is 9.4% (inactive).

For `CC1=C(C(=O)N(C)CCC#N)C2(CCCCC2)OC1=O`, the displacement was -1.4% (inactive).

On to `O=C(NC(Cc1ccccc1)c1nc2ccccc2[nH]1)C1CC(=O)N(c2ccc3c(c2)OCCO3)C1` (configuration not stated), for which the displacement was -10.1% (inactive).

Take `Cc1ccc(C(=O)Nc2cc(=O)n(C)c(=O)n2C)o1`: the displacement was 5.3% (inactive).

In the case of `O=C(CCCn1c(=S)[nH]c2cc3c(cc2c1=O)OCO3)N1CCN(c2ccccn2)CC1`, the displacement was -4.4% (inactive).

For the molecule `Cc1cnc(NC(=O)c2cc3c(C)nn(-c4ccccc4)c3s2)s1`, the displacement was -5.6% (inactive).

As for `CC1CCN(C(=O)c2cc(-c3ccccc3O)on2)CC1`, the displacement is -5% (inactive).

For the molecule `CCOC(=O)C1CCCN(CCC(=O)Nc2ccc(C)cc2)C1` (configuration not stated), the displacement is -2.2% (inactive).

In the case of `CCCCN(C(=O)CNC(=O)c1ccco1)C(C(=O)NC1CCCC1)c1ccc(OC)cc1` (configuration not stated), the displacement was 2.3% (inactive).

Regarding `O=C(Nc1ccc(F)c(F)c1)c1cccnc1`, the displacement was -5.4% (inactive).

As to `Cc1cc(C(=O)CN2C(=O)NC(c3ccccc3)(c3ccccc3)C2=O)c(C)n1Cc1ccccc1`, the displacement is -22.9% (inactive).

Regarding `Cc1nnc(SCC(=O)Nc2ccc(S(=O)(=O)N3CCCCC3)cc2)s1`, the displacement is -3.1% (inactive).

On to `CN(C)S(=O)(=O)c1ccc(NC(=O)c2c(F)cccc2Cl)cc1`, for which the displacement is -2.2% (inactive).

As to `Cc1c(C(=O)OCC(=O)N2c3ccccc3CC2C)oc2ccccc12` (configuration not stated), the displacement was -0.6% (inactive).

For `O=C(NCCN1CCOCC1)Nc1ccc(Cl)cc1Cl`, the displacement was -6.7% (inactive).

These data come from PubChem BioAssay AID568 (Sanford-Burnham Center for Chemical Genomics, 2006).
